Several values for one entry are separate records, joined by “and”; a condition that tells them apart may be missing. Identical values can stand only once. The panel holds about 79,000 compounds, 15% with a hit somewhere; the sample as a whole holds those more often. Some structures have more than one record in an assay (separate samples or runs), and their calls can disagree. Activity calls are given as the source filed them. Rule as the data show it: active = growth inhibition above about 70%; inactive = the rest.
Columns and labels:
[1] = NCI Yeast Anticancer Drug Screen. Data for the rad50 strain (AID 155);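 also: 0% = growth of vehicle-only cultures of the same strain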; conditions: S. cerevisiae rad50 strain growth inhibition, stronger effect = higher value
In short: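 Inhibition values express reduced yeast growth in compound-treated cultures relative to vehicle-treated controls.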

[2] = NCI Yeast Anticancer Drug Screen. Data for the mec2-1 strain (AID 157); conditions: S. cerevisiae mec2-1 strain, stronger effect = higher value
In short: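 Growth inhibition is read against vehicle-treated controls after compound exposure of the mec2-1 yeast strain, which is defective in DNA damage repair or cell cycle control.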

[3] = NCI Yeast Anticancer Drug Screen. Data for the sgs1 mgt1 strain (AID 161);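 also: 0% = growth of cultures given vehicle only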; conditions: S. cerevisiae sgs1 mgt1 strain, stronger effect = higher value
In short: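 Growth of a repair-deficient yeast mutant was monitored after compound treatment and expressed as inhibition relative to vehicle-treated cultures.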

[4] = NCI Yeast Anticancer Drug Screen. Data for the cln2 rad14 strain (AID 165);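 also: 0% = growth equal to vehicle treated cultures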; conditions: S. cerevisiae cln2 rad14 strain, stronger effect = higher value
In short: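 Growth inhibition, relative to vehicle-treated controls, is the read-out. The test organism is a yeast strain with defined genetic alterations, cln2 rad14.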

[5] = NCI Yeast Anticancer Drug Screen. Data for the bub3 strain (AID 167); conditions: S. cerevisiae bub3 mutant strain, stronger effect = higher value
In short: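 Steps: expose the mutant yeast strain to compound; grow alongside vehicle-treated cultures; measure growth; express inhibition against the vehicle cultures.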

[6] = NCI Yeast Anticancer Drug Screen. Data for the mlh1 rad18 strain (AID 175); conditions: S. cerevisiae mlh1 rad18 strain growth inhibition, stronger effect = higher value
In short: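 Cells of a genetically altered yeast strain, deficient in DNA damage repair, were treated with compound. Their growth was then compared with that of vehicle-treated cultures to give inhibition.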

[7] = at 5.0 µM (retest, dose inferred, filed as 0.5)
[8] = at 50.0 µM (retest, dose inferred, filed as 5.0)

Measured: growth inhibition

C=C(CC(=O)O)C(=O)O (tested in a mixture with another compound)
-3.6% (inactive) and 99.4% (active): [1]; at 50.0 µM
inactive: [1]; [7] -1% | [1]; [8] 0% | [2]; [7] 8% | [2]; [8] 0% | [3]; [7] -1% | [3]; [8] -1% | [4]; [7] 0% | [4]; [8] -2% | [5]; [7] -3% | [5]; [8] -4% | [6]; [7] 0% | [6]; [8] -1%
18.6% (inactive) and 99.2% (active): [6]; at 50.0 µM
-21.9% (inactive) and 98.8% (active): [3]; at 50.0 µM
39% (inactive) and 99.6% (active): [4]; at 50.0 µM
28% (inactive) and 99.5% (active): [2]; at 50.0 µM
-3.25% (inactive) and 99% (active): [5]; at 50.0 µM

c1cc[c]([Pb]([c]2ccccc2)[c]2ccccc2)cc1.c1cc[c]([Pb]([c]2ccccc2)[c]2ccccc2)cc1
active: [1]; [7] 99% | [1]; [8] 98% | [1]; at 50.0 µM 99% | [2]; [7] 100% | [2]; [8] 99% | [2]; at 50.0 µM 99.5% | [3]; [7] 100% | [3]; [8] 99% | [3]; at 50.0 µM 99.5% | [4]; [7] 99% | [4]; [8] 98% | [4]; at 50.0 µM 99% | [5]; [7] 99% | [5]; [8] 97% | [5]; at 50.0 µM 99.4% | [6]; [7] 100% | [6]; [8] 99% | [6]; at 50.0 µM 99.2%

CC(=O)O[C@H]1CC[C@H]2[C@@H]3CC[C@H]4CC(=O)CC[C@@H]4[C@H]3CC[C@]12C
active: [3]; at 50.0 µM 88.6%
inactive: [1]; [7] -2% | [1]; [8] -19% | [1]; at 50.0 µM 11% | [2]; [7] -2% | [2]; [8] -9% | [2]; at 50.0 µM 10.8% | [3]; [7] -2% | [3]; [8] -10% | [4]; [7] -14% | [4]; [8] -6% | [4]; at 50.0 µM 1.15% | [5]; [7] 4% | [5]; [8] 7% | [5]; at 50.0 µM 61.5% | [6]; [7] -1% | [6]; [8] -7% | [6]; at 50.0 µM -1.35%

O=[N+]([O-])[O-].O=[N+]([O-])[O-].[Au].[Au].c1ccc([P-]c2ccccc2)cc1.c1ccc([P-]c2ccccc2)cc1
active: [1]; [8] 94% | [1]; at 50.0 µM 87.8% | [2]; [8] 95% | [2]; at 50.0 µM 91.4% | [3]; [8] 96% | [3]; at 50.0 µM 91.3% | [4]; [8] 96% | [4]; at 50.0 µM 89.5% | [5]; [8] 96% | [5]; at 50.0 µM 88.9% | [6]; [7] 72% | [6]; [8] 95% | [6]; at 50.0 µM 86.7%
inactive: [1]; [7] 62% | [2]; [7] 47% | [3]; [7] 59% | [4]; [7] 29% | [5]; [7] 53%

S=P(Nc1ccccc1)(Oc1ccccc1)c1ccccc1 (configuration not stated)
active: [1]; [8] 90% | [1]; at 50.0 µM 93.8% | [2]; [8] 91% | [2]; at 50.0 µM 94.5% | [3]; [8] 90% | [3]; at 50.0 µM 93.3% | [4]; [8] 87% | [4]; at 50.0 µM 91% | [5]; [8] 88% | [5]; at 50.0 µM 92.4% | [6]; [8] 88% | [6]; at 50.0 µM 92.7%
inactive: [1]; [7] -1% | [2]; [7] 5% | [3]; [7] 3% | [4]; [7] -1% | [5]; [7] 1% | [6]; [7] 6%

CCC[CH2][Sn]1([CH2]CCC)[O]C(=O)c2cccc(C)c2[O]1
active: [1]; [7] 86% | [1]; [8] 96% | [1]; at 50.0 µM 96.7% | [2]; [7] 89% | [2]; [8] 98% | [2]; at 50.0 µM 97.7% | [3]; [7] 88% | [3]; [8] 94% | [3]; at 50.0 µM 96.3% | [4]; [7] 86% | [4]; [8] 97% | [4]; at 50.0 µM 93.3% | [5]; [7] 88% | [5]; [8] 97% | [5]; at 50.0 µM 95.9% | [6]; [7] 87% | [6]; [8] 95% | [6]; at 50.0 µM 98.2%

Cc1ccc([PH+](c2ccc(C)cc2)c2ccc(C)cc2)cc1.Cc1ccc([PH+](c2ccc(C)cc2)c2ccc(C)cc2)cc1.[Cl][Hg][Cl]
active: [1]; [7] 98% | [1]; [8] 95% | [2]; [7] 99% | [2]; [8] 98% | [2]; at 50.0 µM 97.2% | [3]; [7] 99% | [3]; [8] 95% | [3]; at 50.0 µM 99.5% | [4]; [7] 93% | [4]; [8] 96% | [5]; [7] 98% | [5]; [8] 95% | [5]; at 50.0 µM 99.3% | [6]; [7] 99% | [6]; [8] 94% | [6]; at 50.0 µM 95.9%
inactive: [1]; at 50.0 µM 47.6% | [4]; at 50.0 µM 29.3%

CC(C)CCCC(C)CCC1C(=O)NC(=O)NC1=O (configuration not stated)
inactive: [1]; [7] 6% | [1]; [8] 23% | [1]; at 50.0 µM -6.75% and 8.2% | [2]; [7] -17% | [2]; [8] 4% | [2]; at 50.0 µM -0.5% and -2.3% | [3]; [7] -6% | [3]; [8] 21% | [3]; at 50.0 µM -8.05% and 38.9% | [4]; [7] -1% | [4]; [8] 3% | [4]; at 50.0 µM -31.1% and -44.4% | [5]; [7] -3% | [5]; [8] -3% | [5]; at 50.0 µM -5.55% and -18.1% | [6]; [7] 13% | [6]; [8] 48% | [6]; at 50.0 µM 2.7% and -0.7%

OC(c1ccc(Cl)cc1)C(Cl)(Cl)Cl (configuration not stated)
active: [1]; [8] 98% | [1]; at 50.0 µM 97.6% | [2]; [8] 98% | [2]; at 50.0 µM 96.8% | [3]; at 50.0 µM 81.2% | [4]; [8] 96% | [4]; at 50.0 µM 77.8% | [5]; [8] 99% | [5]; at 50.0 µM 95.3% | [6]; [8] 97% | [6]; at 50.0 µM 97.5%
inactive: [1]; [7] 6% | [2]; [7] 0% | [3]; [7] -1% | [3]; [8] 35% | [4]; [7] 1% | [5]; [7] -8% | [6]; [7] 3%
